Most compounds without a hit are left out; they make up all but 9.6% or so of the library.
bCat KO growth = primary screen for growth suppressors in beta-catenin knockout HCT116 cells (colon tumor, human); HCT116 beta-catenin knockout viability, CellTiter-Glo, 60 h; stronger effect = lower value; viability, % at 10 µM; 140,000 tested, 1.5% active;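 active means viability at or under a set limit, the compound median less 4 SD, cut at about 6% in these data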;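 further: 0% = Hyamine 1622 control at 20 µM and 100% = untreated cell control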
INS promoter inh = inhibitors of insulin promoter-driven GFP, primary screen, imaging, TRM-6 cells (human fetal islet line), eGFP reporter, cell count | reporter expression induced with tamoxifen | 130,000 tested, 0.9% active | inhibition, % at 2 µM;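 active means inhibition above the mean plus 3 SD, with well images judged a real hit on visual review, cut at about 60% in these data, passing the limit was not always enough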
Ins promoter up = insulin promoter activators in MIN6 cells, imaging, high-content screening, mouse beta cells. MIN6 insulin promoter-GFP reporter; stronger effect = higher value. z-score at 5 µM. 190,000 tested, 0.3% active;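 active means z-score above 3 at 5 µM with at least 500 cells counted in the well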
Autophagy HCS = autophagy modulators in MEF cells, primary screen, imaging, high-content, MEF GFP-LC3 | MEF GFP-LC3 puncta imaging; test concentration mostly 10 µM | calls only at 10 µM (by protocol) | 190,000 tested, 0.98% active;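 active means percentage of spot-positive cells more than 3 SD above its plate mean, without a fluorescence outlier flag or 80% toxicity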;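 further: spot-positive cell cutoff set from DMSO-treated cells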
PTEN del growth = growth suppression of PTEN-null HCT116, primary screen, cell-based, CellTiter-Glo | HCT116 PTEN-null viability, 60 h; stronger effect = lower value | viability, % at 10 µM | 140,000 tested, 1.2% active | AID 827, 2007;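 active means viability at or below a set limit, 4 SD under the median of all tested compounds, cut at about 3.7% in these data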;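 further: PTEN knockout HCT116 line with beta catenin targeted HCT116 as companion control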
Lmaj promast = Leishmania major promastigote growth inhibition, primary screen; Leishmania major promastigotes, resazurin fluorescence viability; inhibition, % at 10 µM; AID 1063, 2008; 200,000 tested, 9% active; in the data active means inhibition above about 50%;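 further: promastigotes grown with compound for 44 hours at 28 °C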
An asterisk follows results filed as active.

Results for COC(=O)C1=C(O)/C(=C\c2ccc(CNS(=O)(=O)c3ccc(Cl)cc3)o2)N=C1C ?
bCat KO growth: 92.5; INS promoter inh: -37.9; Ins promoter up: 0.13; Autophagy HCS: inactive; PTEN del growth: 92.8; Lmaj promast: 52.6*

How did N#Cc1nc(-c2ccc(OCc3ccccc3Cl)cc2)oc1NCCCn1ccnc1 do in these assays?
bCat KO growth: 25.1; Ins promoter up: 0.74; Autophagy HCS: inactive; PTEN del growth: 18.8; Lmaj promast: 99.3*

What do the screens show for `COc1ccc(C(C)=O)c(OC(=O)c2ccco2)c1`?
bCat KO growth: 88.1; INS promoter inh: -5.1; Ins promoter up: 1.87; Autophagy HCS: inactive; PTEN del growth: 93.5; Lmaj promast: -4.7

How did Cc1cccc(NC(=S)NC(=O)/C=C/c2ccco2)c1 do in these assays?
Ins promoter up: 1.23; Autophagy HCS: active; Lmaj promast: 3.3

How did Cc1ccc(S(=O)(=O)N(C)C)cc1NC(=O)CCc1c[nH]c2ccccc12 do in these assays?
INS promoter inh: 11.1; Ins promoter up: -1.01; Autophagy HCS: inactive; Lmaj promast: 10.0

Results for CC(=O)Nc1ccc(N=NN2CCOCC2)cc1 ?
INS promoter inh: 18.5; Ins promoter up: -0.77; Autophagy HCS: inactive; Lmaj promast: -0.2

Results for COc1ccccc1NC(=O)CN1CCN(C2c3ccccc3-c3ccccc32)CC1 ?
bCat KO growth: 57.6; INS promoter inh: -78.6; Ins promoter up: -2.75; Autophagy HCS: inactive; PTEN del growth: 39.7; Lmaj promast: 57.5*

What do the screens show for `COc1ccc(C2NC(C(=O)O)Cc3c2[nH]c2ccccc32)cc1CN1CCN(c2ccc(F)cc2)CC1` (centres undefined)?
Ins promoter up: -0.1

What do the screens show for `C/C(Cc1ccccc1)=N\NC(=O)CNC(=O)c1ccccc1O`?
Ins promoter up: 0.16

How did O=C(Nc1ccc(Cl)c(C(F)(F)F)c1)c1ccco1 do in these assays?
bCat KO growth: 72.2; INS promoter inh: 54.5; Ins promoter up: -1.05; Autophagy HCS: inactive; PTEN del growth: 79.2; Lmaj promast: 31.2

Results for CC1=CC2=NC(=O)/C(=C\c3cc(C)n(-c4ccc(F)cc4)c3C)C(=N)N2O1 ?
bCat KO growth: 102.7; INS promoter inh: 23.1; Ins promoter up: -0.24; Autophagy HCS: inactive; PTEN del growth: 86.4; Lmaj promast: -2.4

What do the screens show for `O=C(NCCCN1CCCC1)c1cc2c(Cl)nc3ccccc3c2s1`?
INS promoter inh: -5.9; Ins promoter up: -0.89; Autophagy HCS: inactive; Lmaj promast: 90.4*

What do the screens show for `C#CC(=O)N(c1cc(OC)ccc1OC)C(C(=O)NC1CCCC1)c1cccs1` (centres undefined)?
bCat KO growth: 0.7*; Ins promoter up: -0.15; Autophagy HCS: inactive; PTEN del growth: 1.0*; Lmaj promast: 100.6*

Results for O=C(Nc1ccccc1N1CCN(c2ccccc2)CC1)c1ccccc1F ?
Ins promoter up: -0.15; Autophagy HCS: inactive; Lmaj promast: 9.3

Results for O=C(CCc1ccc(Oc2cc([N+](=O)[O-])cc([N+](=O)[O-])c2)cc1)N1CCCCCC1 ?
bCat KO growth: 88.9; INS promoter inh: -57.1; Ins promoter up: -0.02; Autophagy HCS: inactive; PTEN del growth: 81.4; Lmaj promast: 98.3*

Results for Cc1ccc(C)c2[nH]c(=O)c(CN(Cc3cccs3)C(=S)NCc3ccco3)cc12 ?
bCat KO growth: 66.6; INS promoter inh: -48.3; Ins promoter up: -1.55; Autophagy HCS: inactive; PTEN del growth: 63.6; Lmaj promast: 70.3*

What do the screens show for `O=C(O)[C@H]1CCCC[C@H]1C(=O)NCCNC(=O)[C@@H]1CCCC[C@@H]1C(=O)O`?
bCat KO growth: 104.2; INS promoter inh: 100.0*; Ins promoter up: 0.51; Autophagy HCS: inactive; PTEN del growth: 111.9; Lmaj promast: -0.8

Results for COc1ccc(C[C@H]2CN3C(=NC[C@@H]3Cc3ccc(O)cc3)N2CCNC(=O)c2ccc(C)c(Br)c2)cc1 ?
Ins promoter up: -2.77; Autophagy HCS: inactive; Lmaj promast: 20.6

How did CCOC(=O)CCSc1nc(C(C)(C)C)cc(C(F)(F)F)c1C#N do in these assays?
bCat KO growth: 77.1; INS promoter inh: 33.3; Autophagy HCS: inactive; PTEN del growth: 71.3; Lmaj promast: -0.8

How did CC1CC(O)(Cc2ccccc2)C(C)CN1C (centres undefined) do in these assays?
bCat KO growth: 101.4; INS promoter inh: -10.3; Ins promoter up: 0.41; Autophagy HCS: inactive; PTEN del growth: 89.7; Lmaj promast: -6.3

Results for CCOC(=O)CSC1=C(C#N)C(=O)NC(c2ccc(OC)c(OC)c2)S1 (centres undefined) ?
bCat KO growth: 98.2; INS promoter inh: 0.0; Ins promoter up: 0.24; Autophagy HCS: inactive; PTEN del growth: 99.2; Lmaj promast: -1.7

What do the screens show for `CN(C)c1nc(NC(C)(C)C)nc(SCC(=O)Nc2ccccc2)n1`?
INS promoter inh: 80.5*; Ins promoter up: -0.07; Autophagy HCS: inactive; Lmaj promast: 21.9

Results for Fc1cccc(Cc2noc(CN3CCC(c4ccncc4)CC3)n2)c1 ?
Ins promoter up: 0.4; Autophagy HCS: inactive; Lmaj promast: 94.6*

How did COc1cc(CNCCc2ccccc2)cc(Cl)c1OCc1ccccc1 do in these assays?
INS promoter inh: -35.3; Autophagy HCS: inactive; Lmaj promast: 91.1*

What do the screens show for `CCOC(=O)c1nn(-c2ccccc2)c2nnc(Cc3ccccc3)c(=O)n12`?
bCat KO growth: 102.9; INS promoter inh: 7.7; Ins promoter up: 0.21; Autophagy HCS: inactive; PTEN del growth: 94.0; Lmaj promast: -6.0

How did COc1ccc(-c2c(S(=O)(=O)c3ccccc3)cnn2-c2ccccc2)cc1 do in these assays?
bCat KO growth: 88.2; Ins promoter up: -0.24; Autophagy HCS: inactive; PTEN del growth: 74.4; Lmaj promast: 59.2*

How did CN1CCN(Cc2nc3ccccc3c(=O)n2Cc2nc(-c3ccc4ccccc4c3)cs2)CC1 do in these assays?
bCat KO growth: 0.8*; Ins promoter up: -0.77; Autophagy HCS: inactive; PTEN del growth: 0.7*; Lmaj promast: 100.3*

Results for Cc1ccc(S(=O)(=O)Nc2ccc3[nH]c(=O)[nH]c3c2)c(C)c1 ?
Autophagy HCS: inactive; Lmaj promast: 3.4

Results for COc1ccc(C(=O)OC(C)CN2CCOCC2)cc1OC (centres undefined) ?
bCat KO growth: 103.3; Ins promoter up: -0.43; Autophagy HCS: inactive; PTEN del growth: 106.3; Lmaj promast: -6.9

Results for COc1ccc(C(=O)CCC(=O)Nc2cccc(Cl)c2)cc1 ?
INS promoter inh: -14.3; Ins promoter up: 0.19; Autophagy HCS: inactive; Lmaj promast: 16.9

Results for CCN(CC)c1ccc2cc(S(=O)(=O)c3ccc(Cl)cc3)c(=O)oc2c1 ?
bCat KO growth: 78.5; INS promoter inh: -10.0; Ins promoter up: 6.96*; Autophagy HCS: inactive; PTEN del growth: 72.2; Lmaj promast: -1.1

What do the screens show for `COC(=O)C1=C(C)NC2=C(C(=O)CCC2)C1c1cn(Cc2ccc(Br)cc2)nc1-c1ccccc1` (centres undefined)?
bCat KO growth: 72.9; Ins promoter up: -0.05; Autophagy HCS: inactive; PTEN del growth: 69.9; Lmaj promast: 15.7

How did CC(C)=CCN1CCN(CCC2=C(C)CCCC2(C)C)CC1CCO (centres undefined) do in these assays?
Ins promoter up: -0.55; Autophagy HCS: inactive; Lmaj promast: 80.2*

Bioassay records as filed in PubChem.
